# Data from the supplement of paper PMC12282887.
# ± gives the standard deviation of the averaged measurements.
# Legend:
# Assay in all cases: promoter activity interaction Z-score (Lux/OD deviation from empty-vector control); higher = stronger promoter induction by the compound
# [1] = system: E. coli BW25113 acrABp lux reporter
# How it was run: (§1)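 Low-copy luxCDABE promoter reporters were carried by E. coli BW25113, either wild type or lacking one of three genes, grown in 40 µl LB Lennox in 384-well plates at 37°C. Each compound was run at four 1:2 dilutions in biological duplicates, with OD600 and luminescence read every 30 min for 12 h. Integration used 0–8 h for wild type and 1–9 h for deletion strains, and wells under 10% of the median growth value were removed. Luminescence normalised to growth was fitted against a control, and the Z-transformed residual is the score.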
# [2] = system: E. coli BW25113 micFp lux reporter
# How it was run: as §1
# [3] = system: E. coli BW25113 ompFp lux reporter
# How it was run: as §1
# [4] = system: E. coli BW25113 robp lux reporter
# How it was run: as §1
# [5] = system: E. coli BW25113 soxSp lux reporter
# How it was run: as §1
# [6] = system: E. coli BW25113 tolCp lux reporter
# How it was run: as §1
# [7] = 0.0012 µg/ml, genetic background: wild type
# [8] = 0.0012 µg/ml, genetic background: ΔmarA
# [9] = 0.0012 µg/ml, genetic background: Δrob
# [10] = 0.0012 µg/ml, genetic background: ΔsoxS
# [11] = 0.0024 µg/ml, genetic background: wild type
# [12] = 0.0024 µg/ml, genetic background: ΔmarA
# [13] = 0.0024 µg/ml, genetic background: Δrob
# [14] = 0.0024 µg/ml, genetic background: ΔsoxS
# [15] = 0.0048 µg/ml, genetic background: wild type
# [16] = 0.0048 µg/ml, genetic background: ΔmarA
# [17] = 0.0048 µg/ml, genetic background: Δrob
# [18] = 0.0048 µg/ml, genetic background: ΔsoxS
# [19] = 0.01 µg/ml, genetic background: wild type
# [20] = 0.01 µg/ml, genetic background: ΔmarA
# [21] = 0.01 µg/ml, genetic background: Δrob
# [22] = 0.01 µg/ml, genetic background: ΔsoxS
smiles,measurement,setting,value
CO/N=C(\C(=O)N[C@@H]1C(=O)N2C(C(=O)O)=C(COC(C)=O)CS[C@H]12)c1csc(N)n1 [Cefotaxime],promoter activity interaction Z-score,[1]; [7],-0.284 ± 0.025
same,promoter activity interaction Z-score,[1]; [8],0.0868 ± 0.9
same,promoter activity interaction Z-score,[1]; [9],-0.103 ± 0.27
same,promoter activity interaction Z-score,[1]; [10],-0.098 ± 0.18
same,promoter activity interaction Z-score,[1]; [11],-0.0863 ± 0.2
same,promoter activity interaction Z-score,[1]; [12],-0.059 ± 0.93
same,promoter activity interaction Z-score,[1]; [13],0.00639 ± 0.18
same,promoter activity interaction Z-score,[1]; [14],0.118 ± 0.16
same,promoter activity interaction Z-score,[1]; [15],-0.23 ± 0.15
same,promoter activity interaction Z-score,[1]; [16],0.42 ± 0.9
same,promoter activity interaction Z-score,[1]; [17],-0.311 ± 0.072
same,promoter activity interaction Z-score,[1]; [18],-0.148 ± 0.096
same,promoter activity interaction Z-score,[1]; [19],-0.274 ± 0.025
same,promoter activity interaction Z-score,[1]; [20],-1.6 ± 0.042
same,promoter activity interaction Z-score,[1]; [21],-0.154 ± 0.33
same,promoter activity interaction Z-score,[1]; [22],0.212 ± 0.064
same,promoter activity interaction Z-score,[2]; [7],0.00627 ± 0.0068
same,promoter activity interaction Z-score,[2]; [8],-0.0578 ± 0.08
same,promoter activity interaction Z-score,[2]; [9],0.0368 ± 0.11
same,promoter activity interaction Z-score,[2]; [10],-0.0273 ± 0.11
same,promoter activity interaction Z-score,[2]; [11],-0.0766 ± 0.15
same,promoter activity interaction Z-score,[2]; [12],0.0449 ± 0.11
same,promoter activity interaction Z-score,[2]; [13],0.0295 ± 0.15
same,promoter activity interaction Z-score,[2]; [14],-0.18 ± 0.098
same,promoter activity interaction Z-score,[2]; [15],-0.0576 ± 0.36
same,promoter activity interaction Z-score,[2]; [16],-0.223 ± 0.19
same,promoter activity interaction Z-score,[2]; [17],0.0329 ± 0.18
same,promoter activity interaction Z-score,[2]; [18],-0.198 ± 0.15
same,promoter activity interaction Z-score,[2]; [19],-0.5 ± 0.52
same,promoter activity interaction Z-score,[2]; [20],-0.278 ± 0.011
same,promoter activity interaction Z-score,[2]; [21],-0.0107 ± 0.074
same,promoter activity interaction Z-score,[2]; [22],-0.133 ± 0.077
same,promoter activity interaction Z-score,[3]; [7],-0.111 ± 0.025
same,promoter activity interaction Z-score,[3]; [8],-0.439 ± 0.11
same,promoter activity interaction Z-score,[3]; [9],-0.492 ± 0.1
same,promoter activity interaction Z-score,[3]; [10],0.179 ± 0.43
same,promoter activity interaction Z-score,[3]; [11],0.0538 ± 0.32
same,promoter activity interaction Z-score,[3]; [12],0.191 ± 0.18
same,promoter activity interaction Z-score,[3]; [13],-0.287 ± 0.12
same,promoter activity interaction Z-score,[3]; [14],-0.23 ± 0.033
same,promoter activity interaction Z-score,[3]; [15],-0.24 ± 0.46
same,promoter activity interaction Z-score,[3]; [16],-0.537 ± 0.14
same,promoter activity interaction Z-score,[3]; [17],-0.409 ± 0.18
same,promoter activity interaction Z-score,[3]; [18],-0.158 ± 0.26
same,promoter activity interaction Z-score,[3]; [19],-0.753 ± 0.55
same,promoter activity interaction Z-score,[3]; [20],-2.18 ± 0.79
same,promoter activity interaction Z-score,[3]; [21],-0.598 ± 0.51
same,promoter activity interaction Z-score,[3]; [22],-2.53
same,promoter activity interaction Z-score,[4]; [7],-0.219 ± 0.23
same,promoter activity interaction Z-score,[4]; [8],-0.756 ± 0.2
same,promoter activity interaction Z-score,[4]; [9],-0.209 ± 0.28
same,promoter activity interaction Z-score,[4]; [10],-0.0836 ± 0.31
same,promoter activity interaction Z-score,[4]; [11],-0.0844 ± 0.072
same,promoter activity interaction Z-score,[4]; [12],0.0702 ± 0.056
same,promoter activity interaction Z-score,[4]; [13],0.0668 ± 0.073
same,promoter activity interaction Z-score,[4]; [14],-0.0496 ± 0.19
same,promoter activity interaction Z-score,[4]; [15],0.227 ± 0.29
same,promoter activity interaction Z-score,[4]; [16],-0.466 ± 0.095
same,promoter activity interaction Z-score,[4]; [17],0.0502 ± 0.2
same,promoter activity interaction Z-score,[4]; [18],-0.0174 ± 0.097
same,promoter activity interaction Z-score,[4]; [19],-1.42 ± 0.066
same,promoter activity interaction Z-score,[4]; [20],-2.06 ± 1.6
same,promoter activity interaction Z-score,[4]; [21],-1.76 ± 0.19
same,promoter activity interaction Z-score,[4]; [22],-2.39 ± 0.34
same,promoter activity interaction Z-score,[5]; [7],0.251 ± 0.06
same,promoter activity interaction Z-score,[5]; [8],-0.00348 ± 0.14
same,promoter activity interaction Z-score,[5]; [9],0.17 ± 0.16
same,promoter activity interaction Z-score,[5]; [10],0.0148 ± 0.24
same,promoter activity interaction Z-score,[5]; [11],0.182 ± 0.044
same,promoter activity interaction Z-score,[5]; [12],0.121 ± 0.06
same,promoter activity interaction Z-score,[5]; [13],0.225 ± 0.25
same,promoter activity interaction Z-score,[5]; [14],0.066 ± 0.3
same,promoter activity interaction Z-score,[5]; [15],-0.0447 ± 0.15
same,promoter activity interaction Z-score,[5]; [16],-0.225 ± 0.1
same,promoter activity interaction Z-score,[5]; [17],-0.0284 ± 0.17
same,promoter activity interaction Z-score,[5]; [18],-0.179 ± 0.2
same,promoter activity interaction Z-score,[5]; [19],-0.209 ± 0.042
same,promoter activity interaction Z-score,[5]; [20],-0.312 ± 0.071
same,promoter activity interaction Z-score,[5]; [21],-0.223 ± 0.19
same,promoter activity interaction Z-score,[5]; [22],0.193 ± 0.17
same,promoter activity interaction Z-score,[6]; [7],0.0259 ± 0.64
same,promoter activity interaction Z-score,[6]; [8],0.293 ± 0.38
same,promoter activity interaction Z-score,[6]; [9],-0.312 ± 0.38
same,promoter activity interaction Z-score,[6]; [10],-0.0825 ± 0.76
same,promoter activity interaction Z-score,[6]; [11],0.373 ± 1.2
same,promoter activity interaction Z-score,[6]; [12],0.241 ± 0.74
same,promoter activity interaction Z-score,[6]; [13],-0.132 ± 1.1
same,promoter activity interaction Z-score,[6]; [14],-0.287 ± 1.4
same,promoter activity interaction Z-score,[6]; [15],0.132 ± 0.29
same,promoter activity interaction Z-score,[6]; [16],-0.365 ± 0.46
same,promoter activity interaction Z-score,[6]; [17],-0.311 ± 0.89
same,promoter activity interaction Z-score,[6]; [18],0.17 ± 0.82
same,promoter activity interaction Z-score,[6]; [19],-0.425 ± 1.4
same,promoter activity interaction Z-score,[6]; [20],-0.436 ± 0.19
same,promoter activity interaction Z-score,[6]; [21],0.622 ± 1.5
same,promoter activity interaction Z-score,[6]; [22],-0.234 ± 0.026
